# Assays:
# [1] = biological target: Nuclear cap-binding protein subunit 1 (UniProt Q09161); assay: cross-linking mass spectrometry
# [2] = biological target: Cell division cycle 5-like protein (UniProt Q99459); assay: cross-link between two proteins; cross-linking mass spectrometry
# [3] = biological target: Pre-mRNA-processing-splicing factor 8 (UniProt Q6P2Q9); assay: as above
# [4] = biological target: Small nuclear ribonucleoprotein-associated proteins B and B' (UniProt P14678); assay: as above
# [5] = biological target: Splicing factor 3A subunit 2 (UniProt Q15428); assay: as above
# Chain of Splicing factor 3A subunit 2 (Q15428 whole entry): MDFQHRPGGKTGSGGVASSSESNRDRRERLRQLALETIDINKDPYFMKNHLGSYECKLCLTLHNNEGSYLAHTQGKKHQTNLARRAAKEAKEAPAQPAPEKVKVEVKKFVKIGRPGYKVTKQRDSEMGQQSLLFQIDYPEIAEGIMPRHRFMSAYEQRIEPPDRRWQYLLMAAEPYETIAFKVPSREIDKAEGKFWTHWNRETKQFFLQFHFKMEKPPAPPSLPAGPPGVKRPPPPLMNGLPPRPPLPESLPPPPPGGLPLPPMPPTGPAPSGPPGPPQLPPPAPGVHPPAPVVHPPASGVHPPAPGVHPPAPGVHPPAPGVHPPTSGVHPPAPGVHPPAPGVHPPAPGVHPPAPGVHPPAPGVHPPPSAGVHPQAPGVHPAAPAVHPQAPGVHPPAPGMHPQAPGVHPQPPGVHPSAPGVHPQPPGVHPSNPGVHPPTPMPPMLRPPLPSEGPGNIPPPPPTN
# [6] = biological target: U6 snRNA-associated Sm-like protein LSm4 (UniProt Q9Y4Z0); assay: as above
# Chain of U6 snRNA-associated Sm-like protein LSm4 (Q9Y4Z0 whole entry): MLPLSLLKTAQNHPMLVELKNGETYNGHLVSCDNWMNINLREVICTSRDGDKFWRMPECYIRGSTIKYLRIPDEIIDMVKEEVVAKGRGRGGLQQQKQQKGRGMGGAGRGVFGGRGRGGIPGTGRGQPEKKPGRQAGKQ
# [7] = biological target: U6 snRNA-associated Sm-like protein LSm6 (UniProt P62312); assay: as above
# Chain of U6 snRNA-associated Sm-like protein LSm6 (P62312 whole entry): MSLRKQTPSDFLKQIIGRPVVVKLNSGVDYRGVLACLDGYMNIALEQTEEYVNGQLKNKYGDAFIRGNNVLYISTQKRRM
# [8] = biological target: WD repeat-containing protein 70 (UniProt Q9NW82); assay: as above
# Chain of WD repeat-containing protein 70 (Q9NW82 whole entry, the tested form may be a part): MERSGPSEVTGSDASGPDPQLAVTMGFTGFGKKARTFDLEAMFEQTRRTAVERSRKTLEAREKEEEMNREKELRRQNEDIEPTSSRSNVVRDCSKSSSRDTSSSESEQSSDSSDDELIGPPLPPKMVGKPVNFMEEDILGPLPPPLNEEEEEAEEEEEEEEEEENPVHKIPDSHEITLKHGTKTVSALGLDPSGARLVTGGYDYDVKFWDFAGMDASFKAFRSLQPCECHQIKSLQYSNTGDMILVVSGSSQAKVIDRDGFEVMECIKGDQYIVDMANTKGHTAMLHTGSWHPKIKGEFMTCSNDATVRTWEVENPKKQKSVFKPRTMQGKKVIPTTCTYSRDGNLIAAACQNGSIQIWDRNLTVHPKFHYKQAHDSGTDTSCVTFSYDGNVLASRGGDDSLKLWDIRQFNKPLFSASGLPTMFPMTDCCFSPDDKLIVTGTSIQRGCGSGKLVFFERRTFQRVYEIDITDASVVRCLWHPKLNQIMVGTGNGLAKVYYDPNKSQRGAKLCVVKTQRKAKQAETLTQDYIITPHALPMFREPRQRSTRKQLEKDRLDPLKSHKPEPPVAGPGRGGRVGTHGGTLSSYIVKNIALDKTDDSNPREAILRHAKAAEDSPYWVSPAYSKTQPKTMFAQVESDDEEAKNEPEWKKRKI
# [9] = biological target: WW domain-binding protein 4 (UniProt O75554); assay: as above
# Chain of WW domain-binding protein 4 (O75554 whole entry, the tested form may be a part): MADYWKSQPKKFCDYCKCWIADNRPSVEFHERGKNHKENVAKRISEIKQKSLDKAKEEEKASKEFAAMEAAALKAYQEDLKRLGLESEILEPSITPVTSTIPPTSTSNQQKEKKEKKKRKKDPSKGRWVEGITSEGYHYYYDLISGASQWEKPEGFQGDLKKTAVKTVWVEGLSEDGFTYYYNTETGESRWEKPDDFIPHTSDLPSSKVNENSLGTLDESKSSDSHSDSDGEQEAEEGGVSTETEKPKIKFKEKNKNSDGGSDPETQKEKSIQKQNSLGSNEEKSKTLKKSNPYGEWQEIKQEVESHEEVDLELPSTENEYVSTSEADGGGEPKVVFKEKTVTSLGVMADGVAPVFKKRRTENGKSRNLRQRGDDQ
# [10] = biological target: Zinc finger CCCH domain-containing protein 18 (UniProt Q86VM9); assay: as above
# Chain of Zinc finger CCCH domain-containing protein 18 (Q86VM9 whole entry, the tested form may be a part): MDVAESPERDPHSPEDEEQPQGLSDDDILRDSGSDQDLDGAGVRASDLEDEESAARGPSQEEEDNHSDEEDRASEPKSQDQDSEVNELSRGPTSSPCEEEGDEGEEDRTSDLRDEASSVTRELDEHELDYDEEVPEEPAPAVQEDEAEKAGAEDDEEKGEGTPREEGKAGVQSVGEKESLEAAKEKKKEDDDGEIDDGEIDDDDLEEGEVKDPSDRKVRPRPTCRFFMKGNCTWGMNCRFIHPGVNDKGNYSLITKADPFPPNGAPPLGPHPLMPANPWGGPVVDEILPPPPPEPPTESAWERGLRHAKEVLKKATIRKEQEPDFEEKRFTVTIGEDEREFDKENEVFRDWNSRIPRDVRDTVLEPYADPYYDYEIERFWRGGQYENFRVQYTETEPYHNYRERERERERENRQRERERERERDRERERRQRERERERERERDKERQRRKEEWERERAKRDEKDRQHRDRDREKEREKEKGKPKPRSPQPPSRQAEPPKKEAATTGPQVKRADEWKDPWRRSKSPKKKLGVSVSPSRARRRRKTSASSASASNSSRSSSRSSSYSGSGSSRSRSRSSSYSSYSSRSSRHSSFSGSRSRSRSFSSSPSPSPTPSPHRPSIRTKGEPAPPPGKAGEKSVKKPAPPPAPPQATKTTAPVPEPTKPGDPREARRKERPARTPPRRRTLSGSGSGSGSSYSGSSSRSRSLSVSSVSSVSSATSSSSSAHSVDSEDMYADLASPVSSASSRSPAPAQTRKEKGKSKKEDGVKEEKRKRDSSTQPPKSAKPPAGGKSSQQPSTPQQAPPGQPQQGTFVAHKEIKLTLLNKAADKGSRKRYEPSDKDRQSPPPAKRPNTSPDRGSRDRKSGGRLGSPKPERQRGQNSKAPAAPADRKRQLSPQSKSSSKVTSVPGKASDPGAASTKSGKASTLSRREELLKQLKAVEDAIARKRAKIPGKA
# [11] = biological target: Cell division cycle 5-like protein (UniProt Q99459); assay: cross-link between two proteins; cross-linking mass spectrometry; other
# Chain of Cell division cycle 5-like protein (Q99459 whole entry): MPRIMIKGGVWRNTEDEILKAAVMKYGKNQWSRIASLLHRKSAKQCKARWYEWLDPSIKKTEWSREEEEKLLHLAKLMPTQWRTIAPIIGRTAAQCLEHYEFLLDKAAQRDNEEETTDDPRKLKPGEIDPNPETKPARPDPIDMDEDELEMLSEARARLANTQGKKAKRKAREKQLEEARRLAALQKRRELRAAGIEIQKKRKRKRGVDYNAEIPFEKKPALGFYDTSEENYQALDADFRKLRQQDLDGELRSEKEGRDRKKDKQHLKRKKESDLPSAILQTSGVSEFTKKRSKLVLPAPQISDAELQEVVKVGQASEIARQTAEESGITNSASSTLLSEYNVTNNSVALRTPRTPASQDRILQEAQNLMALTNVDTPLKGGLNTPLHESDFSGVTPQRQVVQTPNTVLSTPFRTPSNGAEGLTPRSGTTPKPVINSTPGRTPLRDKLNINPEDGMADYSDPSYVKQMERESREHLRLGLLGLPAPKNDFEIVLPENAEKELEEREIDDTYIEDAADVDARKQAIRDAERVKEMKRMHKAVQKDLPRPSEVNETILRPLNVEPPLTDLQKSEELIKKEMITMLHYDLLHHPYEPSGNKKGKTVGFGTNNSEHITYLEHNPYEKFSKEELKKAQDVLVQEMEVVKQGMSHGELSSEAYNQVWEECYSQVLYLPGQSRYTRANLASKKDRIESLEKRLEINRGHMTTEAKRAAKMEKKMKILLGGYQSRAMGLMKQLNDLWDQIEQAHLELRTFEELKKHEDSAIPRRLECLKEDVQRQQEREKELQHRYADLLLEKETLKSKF
# Chain of Peptidyl-prolyl cis-trans isomerase H, O43447 (O43447 whole entry): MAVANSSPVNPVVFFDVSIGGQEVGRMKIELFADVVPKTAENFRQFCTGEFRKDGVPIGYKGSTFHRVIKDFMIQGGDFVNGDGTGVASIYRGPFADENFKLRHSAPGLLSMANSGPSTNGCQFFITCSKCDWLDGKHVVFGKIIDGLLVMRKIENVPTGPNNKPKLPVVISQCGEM
# Chain of Nuclear cap-binding protein subunit 1 (Q09161 whole entry): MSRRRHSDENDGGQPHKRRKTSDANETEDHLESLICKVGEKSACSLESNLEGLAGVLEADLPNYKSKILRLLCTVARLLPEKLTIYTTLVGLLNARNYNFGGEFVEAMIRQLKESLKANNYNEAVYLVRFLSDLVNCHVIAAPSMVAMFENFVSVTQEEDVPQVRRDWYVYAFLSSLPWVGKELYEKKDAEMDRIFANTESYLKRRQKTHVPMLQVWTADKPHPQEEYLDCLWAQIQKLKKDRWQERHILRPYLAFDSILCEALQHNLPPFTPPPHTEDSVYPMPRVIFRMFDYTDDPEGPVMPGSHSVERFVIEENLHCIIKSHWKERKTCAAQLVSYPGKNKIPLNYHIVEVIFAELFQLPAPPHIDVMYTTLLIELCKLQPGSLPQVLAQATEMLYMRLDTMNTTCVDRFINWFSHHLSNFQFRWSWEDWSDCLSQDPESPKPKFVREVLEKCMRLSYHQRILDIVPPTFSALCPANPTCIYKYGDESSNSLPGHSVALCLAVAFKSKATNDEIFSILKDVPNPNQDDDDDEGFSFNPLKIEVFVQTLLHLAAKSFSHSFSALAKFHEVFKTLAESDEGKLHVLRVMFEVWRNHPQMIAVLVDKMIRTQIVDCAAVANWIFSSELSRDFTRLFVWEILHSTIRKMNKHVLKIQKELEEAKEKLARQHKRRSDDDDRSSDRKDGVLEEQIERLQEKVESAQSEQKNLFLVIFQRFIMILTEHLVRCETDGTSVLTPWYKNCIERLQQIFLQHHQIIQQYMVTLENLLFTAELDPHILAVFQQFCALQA
substance,measurement,setting,value
"Nuclear cap-binding protein subunit 2, P52298",listed as a hit,[1],yes
"U5 small nuclear ribonucleoprotein 40 kDa protein, Q96DI7",listed as a hit,[2],yes
"Thioredoxin-like protein 4A, P83876",listed as a hit,[3],yes
"U2 small nuclear ribonucleoprotein B'', P08579",listed as a hit,[4],yes
"Splicing factor 3B subunit 4, Q15427",listed as a hit,[5],yes
"U6 snRNA-associated Sm-like protein LSm7, Q9UK45",listed as a hit,[6],yes
"U4/U6 small nuclear ribonucleoprotein Prp3, O43395",listed as a hit,[7],yes
"Pre-mRNA-processing factor 17, O60508",listed as a hit,[8],yes
"Peptidyl-prolyl cis-trans isomerase H, O43447",listed as a hit,[9],yes
"Nuclear cap-binding protein subunit 1, Q09161",listed as a hit,[10],yes
"U5 small nuclear ribonucleoprotein 200 kDa helicase, O75643",listed as a hit,[11],yes
